Reference: PubChem BioAssay (EPA / NIEHS)
Records with an inconclusive call do not appear. Active and inactive are the calls of the source. Rule for the calls: active = hit-call score of the fitted dose curve at least 0.9, where 1 is the maximum; inconclusive = response in the unintended direction; inactive = score below 0.9.

tested on: not listed separately; test: TOX21_TR_RXR_BLA_Antagonist_Followup_viability: Viability Assessment in the Tox21 Thyroid Hormone Receptor beta Retinoid X Receptor alpha (RXRa) Antagonism Beta-lactamase (BLA) Follow-Up Assay (AID 2283979)
Text: GeneBLAzer RXRa-UAS-bla HEK293T assay (RXRa-bla) (ThermoFisherScientific Catalog No. K1697) was run in qHTS 1536 well format as a secondary assay for specificity of response in the TOX21_TR_GH3_LUC_Agonist assay.TOX21_TR_RXR_BLA_Antagonist_Followup_viability is a component of the TOX21_TR_RXR_BLA_Antagonist_Followup assay. This component measures cell viability using the CellTiter-Glo Luciferase-coupled ATP quantitation.The assay component endpoint TOX21_TR_RXR_BLA_Antagonist_Followup_viability was analyzed with bidirectional fitting relation to DMSO as the negative control and baseline of activity. Using a type of viability reporter, loss-of-signal activity can be used to understand changes in viability. To generalize the intended target to other relatable targets, this assay endpoint is annotated to cell cycle, where the subfamily is cytotoxicity.
Cell Media Required: Growth (90% DMEM/F-12, 10% Fetal Bovine Calf Serum, 100U/ml Penicillin, 100 ug/ml Streptomycin), Assay (10ng/mL sodium selenite, 10 ug/mL humanapo-transferrin, 10 uM ethanolamine, 10 ug/mL insulin, 500 ug/mL bovine serum albumin (BSA))Assay Protocol: RXRa-bla cells were seeded at 2,500/well in 6 uL of the assay medium containing phenol red-free DMEM with 2% charcoal-stripped FBS in 1,536-well black-wall/clear-bottom plates (Greiner Bio-One North America) usinga Multidrop Combi dispenser. After5-h incubation at 37C/5% CO2 for cell attachment, 23 nL of follow-up compounds dissolved in DMSO, 11 concentrations in triplicate, and the positive control (9-cis retinoic acid) were transferred to the assay plates using a Pintool station. The assay plates were incubated at 37C/5% CO2 for 16h. One microliter of LiveBLAzer FRET-B/GCCF4-AM substrate (Life Technologies) was added to each well using an FRD. After 2-h incubation at room temperature, the fluorescence intensity was measured using an Envision plate reader (Perkin Elmer). Data were expressed as the ratio of 460:530 nm.

Structure (SMILES)	outcome	AC50
CC(C)c1c(C(=O)Nc2ccccc2)c(-c2ccccc2)c(-c2ccc(F)cc2)n1CC[C@@H](O)C[C@@H](O)CC(=O)O	inactive	–
COc1ccccc1NC(=O)c1cc2ccccc2cc1O	–	24.1 µM (active)
Nc1ccn([C@@H]2O[C@H](CO)[C@@H](O)C2O)c(=O)n1 (stereo partly specified)	inactive	–
Nc1cc(Cl)c(-c2cc(Cl)c(N)cc2Cl)cc1Cl	–	28 µM (active)
O=c1cc(-c2ccccc2)oc2ccc3ccccc3c12	inactive	–

tested on: DIO1 (gene 1733); test: CCTE_GLTED_hDIO1: CCTE's human Deiodinase 1 (DIO1) Inhibition Assay, Great Lakes Toxicology and Ecology Division (GLTED) Lab (AID 2283987);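 note: isolated human DIO1 enzyme in a cell-free setup rather than cells; enzyme activity read as free iodide liberated from substrate via Sandell-Kolthoff colorimetry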
Summary of the method: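 Cell-free human DIO1 enzyme incubated 3 h with test chemical; iodide freed from substrate then measured by Sandell-Kolthoff absorbance. Run in triplicate; loss of signal relative to DMSO taken as inhibition.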

Structure (SMILES)	AC50
CCCCCCCCCCCC	84.4 µM (active)
O=P(O)(O)CCC(F)(F)C(F)(F)C(F)(F)C(F)(F)C(F)(F)C(F)(F)C(F)(F)C(F)(F)F	182 µM (active)
O=C(O)C(F)(F)OC(F)(F)C(F)(F)OC(F)(F)C(F)(F)OC(F)(F)C(F)(F)C(F)(F)C(F)(F)F	24.6 µM (active)
NC(=NCCCCCCN=C(N)/N=C(\N)Nc1ccc(Cl)cc1)/N=C(\N)Nc1ccc(Cl)cc1	21.3 µM (active)
CCCCCCCCCC=CCC1CC(=O)OC1=O (stereo unspecified)	31.9 µM (active)
CCCCCCCCCCCCOC(=O)c1cc(O)c(O)c(O)c1	53.4 µM (active)
